In the library only some 8.9% were active in any assay of this set; here they are far more common.
mHtt clearance = mutant huntingtin protein clearance; HeLa Exon1htt(103Q)mCFP, aggregate imaging; zero = plate's median compound well; inhibition, % at 1.5 µM; hit rate 0.42% among 47,000; AID 853;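 active means inhibition of aggregate fluorescence above about 70%, also judged a hit by eye on the cell image, limit read from the data, passing the limit was not always enough; inconclusive means no rule stated for this call; inactive means not judged a hit on image review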;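 further: cells exposed to compound for three days before fixation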
D1 mod = D1 dopamine receptor (human) allosteric modulation; B-score at 10 µM; hit rate 5.9% among 58,000; AID 641; P21728; HEK293 D1, CRE-luciferase, dopamine EC30 potentiation; actives deviate in either direction;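 active means luminescence count or its row- and column-corrected plate score outside the 99.7% band of the plate's sample wells, on either side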
WNV protease inh = inhibitors of West Nile virus NS2B-NS3 protease | P06935 | WNV NS2B-NS3 protease, fluorogenic substrate Ex360/Em465; stronger effect = lower value | z-score (concentration not given with the values) | hit rate 0.18% among 65,000; in the data active means z-score below about -3
Target sequence (P06935 1371-1501 limits assumed): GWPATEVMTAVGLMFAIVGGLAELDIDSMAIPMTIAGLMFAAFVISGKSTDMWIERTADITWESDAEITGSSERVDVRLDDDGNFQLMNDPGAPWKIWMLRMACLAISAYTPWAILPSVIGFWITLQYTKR
Target sequence (P06935 1502-1679 limits assumed): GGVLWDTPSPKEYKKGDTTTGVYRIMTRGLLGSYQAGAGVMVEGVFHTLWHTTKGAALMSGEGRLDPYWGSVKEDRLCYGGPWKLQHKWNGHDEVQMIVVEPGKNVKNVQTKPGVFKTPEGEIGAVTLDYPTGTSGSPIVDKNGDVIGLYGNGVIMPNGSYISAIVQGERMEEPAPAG
M1 ag = activates the M1 muscarinic receptor | CHO-M1 cells, Fluo-4 calcium fluorescence, agonist mode; stronger effect = higher value | B-score at 10 µM | hit rate 3% among 64,000;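 active means fluorescence rise, raw or as B-score row- and column-corrected plate score, outside the 99.7% band of its plate's samples, either direction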
M1 antag = antagonists of rat M1 muscarinic receptor; P08482; CHO-M1 cells, Fluo-4 calcium, ACh EC80 antagonist mode; stronger effect = lower value; B-score at 10 µM; hit rate 3.4% among 64,000; AID 628;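 active means calcium fluorescence response, raw or row-and-column corrected B-score, differing from the plate sample mean either way at a set confidence level, mostly lower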
M1 agonist conf = rat M1 muscarinic agonism, confirmation; shares compounds with M1 ag; CHO-M1 cells, Fluo-4 calcium fluorescence, agonist mode; actives lie on both sides; fluorescence change (max-min) at 10 µM; hit rate 19% among 1,700;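 active means fluorescence change differs from the solvent-only DMSO control mean at a set confidence level in both duplicate runs; inconclusive means differs from solvent-only control mean in just one of two runs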;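 further: an EC20 dose of acetylcholine follows compound addition during the same imaging run; raw fluorescence intensity difference in instrument units with no normalization to controls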
M4 ag counter = activates rat M4 receptor in counter-screen for M1 agonists. fluorescence change (max-min) at 10 µM. shares compounds with M1 ag. CHO M4/Gqi5 cells, Fluo-4 calcium fluorescence, agonist mode; actives lie on both sides. hit rate 9% among 1,700;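 active means fluorescence change differing from the plate's solvent-only control wells at 99.7% confidence in both duplicates, whether higher or lower; inconclusive means differs from solvent controls in only one of two duplicates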
The depositor's hits bear a star.

How did c1ccc2c(CCNc3ncnc4nc[nH]c34)c[nH]c2c1 do in these assays?
D1 mod: -5.5*; WNV protease inh: -1; M1 ag: 3.9*; M1 antag: -0.17; M1 agonist conf: -9.3; M4 ag counter: -20

Results for C=CCn1c(COc2cccc(C)c2)nnc1SCC(=O)NC(=O)NCc1ccco1 ?
mHtt clearance: 52; D1 mod: 0.78; WNV protease inh: -0.81; M1 ag: -0.11; M1 antag: -0.011

Results for CC(C)N1CCc2c(sc(NC(=O)c3ccc(S(=O)(=O)N4CCOCC4)cc3)c2C(N)=O)C1 ?
WNV protease inh: -0.92; M1 ag: 8.9*; M1 antag: -0.21; M1 agonist conf: 13; M4 ag counter: 3.8

Results for COCCCn1c(=NC(=O)c2ccncc2)c(C#N)cc2c(=O)n3cccc(C)c3nc21 ?
D1 mod: 0.74; WNV protease inh: 4; M1 ag: 129*; M1 antag: -1; M1 agonist conf: 469*; M4 ag counter: 363*

Results for CCNc1ccc2noc3c2c1C(=O)c1ccccc1-3 ?
mHtt clearance: 37

How did COc1ccc(CNC(=O)CSc2ncnc3nc[nH]c23)cc1 do in these assays?
mHtt clearance: 17; D1 mod: 0.041; WNV protease inh: -1.2; M1 ag: 31*; M1 antag: -0.83; M1 agonist conf: inconclusive; M4 ag counter: -63

Results for NC(=O)c1c(NC(=O)CSc2nnc(Cc3ccccc3)n2Cc2ccco2)sc2c1CCC2 ?
mHtt clearance: 15; WNV protease inh: -1.4; M1 ag: 7.3*; M1 antag: -1.8; M1 agonist conf: -14; M4 ag counter: -22

How did CC(C)CN1C(=O)c2ccc(C(=O)Nc3ccncc3)cc2C1=O do in these assays?
D1 mod: -1.8; WNV protease inh: -1.5; M1 ag: 5.2*; M1 antag: -1.1; M1 agonist conf: -17; M4 ag counter: -61

Results for C=C(C)CSc1nnc2n(C)c(=O)c3c4c(sc3n12)CCC4 ?
WNV protease inh: 0.87; M1 ag: 3.5*; M1 antag: 0.0045; M1 agonist conf: -19; M4 ag counter: inconclusive

Results for C/C(O)=c1/ccc2cccc3nc(C)nc1c23 ?
mHtt clearance: 3; WNV protease inh: 0.09; M1 ag: 114*; M1 antag: -0.86; M1 agonist conf: 896*; M4 ag counter: 814*

What do the screens show for `CCn1c(N2CCC(Cc3ccccc3)CC2)nc2c1c(=O)[nH]c(=O)n2C`?
mHtt clearance: 26; D1 mod: 0.077; WNV protease inh: 1.7; M1 ag: 5.4*; M1 antag: -0.9; M1 agonist conf: inconclusive; M4 ag counter: -84

How did CCCn1c(SCCc2ccccc2)nc2c1c(=O)[nH]c(=O)n2C do in these assays?
D1 mod: 0.32; WNV protease inh: 0.51; M1 ag: 4.7*; M1 antag: -0.087; M1 agonist conf: inconclusive; M4 ag counter: -60

How did COc1cccc(NC(=O)Nc2cccs2)c1 do in these assays?
D1 mod: -1.5; WNV protease inh: 0.21; M1 ag: -2.3; M1 antag: -1

Results for C=CCOC(=O)c1[nH]c2c(c1C)C(=O)CC(c1cc(OC)c(OC)c(OC)c1)C2 (stereo not given) ?
D1 mod: -3.2*; WNV protease inh: -0.91; M1 ag: 3.3*; M1 antag: 0.16; M1 agonist conf: -12; M4 ag counter: -33

Results for COc1ccc(-c2cc(C(F)F)n3ncc(C(=O)N4CCCCC4)c3n2)cc1 ?
mHtt clearance: -2

How did COc1ccc(C2=NO[C@@H]3C(=O)N(C4CCCCC4)C(=O)[C@H]23)cc1OC do in these assays?
mHtt clearance: -3; D1 mod: 0.019; WNV protease inh: 0.05; M1 ag: 18*; M1 antag: 0.041; M1 agonist conf: -10; M4 ag counter: -28

What do the screens show for `Cn1c2c(c3ccccc31)CCSC2=O`?
mHtt clearance: 21; D1 mod: -0.51; WNV protease inh: -0.06; M1 ag: -0.3; M1 antag: -0.27

Results for COc1ccc(OCC(=O)N2CCN(c3nnc(-c4ccccc4)c4ccccc34)CC2)cc1 ?
mHtt clearance: -22; D1 mod: -0.81; WNV protease inh: 0.84; M1 ag: 7.3*; M1 antag: -7*; M1 agonist conf: inconclusive; M4 ag counter: -71

Results for COc1cccc(C2=CC(c3cccc(OC)c3OC)n3nnnc3N2)c1 (stereo not given) ?
D1 mod: 2; WNV protease inh: -1.2; M1 ag: -1.4; M1 antag: -0.72

What do the screens show for `CN(C)c1ccc(-c2nn3c(C4CCCCC4)nnc3s2)cc1`?
mHtt clearance: 5; D1 mod: -0.33; WNV protease inh: -0.14; M1 ag: -1; M1 antag: 0.9

How did COc1cccc(C2C=C(c3cccs3)Nc3ncnn32)c1OC (stereo not given) do in these assays?
D1 mod: -0.42; WNV protease inh: 0.21; M1 ag: 8.1*; M1 antag: -0.14; M1 agonist conf: 42; M4 ag counter: 39

How did CC1CCN(C(=O)CSc2nnc(CN3CCOCC3)n2-c2ccccc2)CC1 do in these assays?
mHtt clearance: -101; D1 mod: 0.25; WNV protease inh: 0.83; M1 ag: -0.42; M1 antag: -0.32

How did Cc1sc2c(c1C)c(=O)n(-c1ccccc1)c1nnc(C)n21 do in these assays?
mHtt clearance: -31; D1 mod: 3.1; WNV protease inh: 1.1; M1 ag: 0.2; M1 antag: 0.037

Results for COc1ccc(CNC(=O)Nc2cccc(C)c2)cc1 ?
mHtt clearance: -17; D1 mod: -0.19; WNV protease inh: -0.56; M1 ag: -2.1; M1 antag: 0.32

Results for Cc1cc(C)c2cc(C#N)c(SCC(=O)NCC3CCCO3)nc2c1 (stereo not given) ?
mHtt clearance: -38; WNV protease inh: -0.45; M1 ag: 2.6*; M1 antag: -0.44; M1 agonist conf: inconclusive; M4 ag counter: inconclusive

How did COc1ccc(-c2c[n+]3c4n2CCCCC4=C(c2ccccc2)C3)cc1 do in these assays?
mHtt clearance: 4

How did NC(=O)NC(Cc1ccccc1)C(=O)O (stereo not given) do in these assays?
D1 mod: -0.046; WNV protease inh: -0.47; M1 ag: 0.69; M1 antag: 0.14
